Experiment [1] concerns Wnt5a (protein binding on small-molecule microarray). Briefly: Wnt5a binders on small-molecule microarray, primary screen, biophysical, 635/667 nm fluorescence (AID 1142).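 Further: fluorescence read at 667 nm with signal to noise per printed feature.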 To be noted: 635 nm fluorescence, higher = more signal.
Experiment [2] is described as follows: cell viability in Huh7 cells, primary screen, cytotoxicity control for HCV replication inhibitor project, CellTiter-Glo luminescence, basal, 48 h (AID 1143).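 Further: Huh7 hepatoma cells carrying a hepatitis C replication reporter with no stimulus; test concentration not given here.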 The settings on record: Huh7 HCV replicon, higher = more signal, called active from +8 up or from −8 down.
A short description of experiment [3]: P. aeruginosa biofilm formation inhibitors, primary screen, PAO1 strain, BacTiter-Glo luminescence, LB-PBS (AID 1144). The settings on record: 12 h, higher = more signal.
Experiment [4] in a line: CREB reporter modulators without forskolin, primary screen, cell-based, PC12, CRE-LacZ reporter, unstimulated (AID 1145). The settings on record: no forskolin, luminescence, 4.5 h, higher = more signal, called active from +8 up or from −8 down.
A short description of experiment [5]: CREB reporter modulators under forskolin, primary screen, cell-based, PC12, CRE-LacZ reporter, forskolin-stimulated (AID 1146).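 Further: PC12 cells with 6xCRE LacZ reporter stimulated by forskolin 10 µM; beta-galactosidase reporter signal reflecting CREB driven transcription.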 To be noted: luminescence, 4.5 h, higher = more signal, called active from +8 up or from −8 down.
For experiment [6], the target named is Streptavidin (Streptomyces avidinii) (UniProt P22629). Briefly: streptavidin binders on small-molecule microarray, primary screen, artefact control for SMM compound annotation, biophysical, 635/667 nm fluorescence (AID 1147).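 Further: signal reflects streptavidin binding to arrayed compounds as a control protein.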 The settings on record: streptavidin binding, higher = more signal.
Chain of Streptavidin (Streptomyces avidinii) (P22629 whole entry, looked up): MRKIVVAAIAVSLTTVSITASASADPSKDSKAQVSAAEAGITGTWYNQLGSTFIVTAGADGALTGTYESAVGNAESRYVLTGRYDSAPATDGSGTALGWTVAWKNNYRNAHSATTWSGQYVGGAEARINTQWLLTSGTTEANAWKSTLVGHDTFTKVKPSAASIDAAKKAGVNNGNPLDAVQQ
Experiment [7] in a line: small-molecule binders of probe aInhba, primary screen, biochemical, small-molecule microarray, 635/667 nm fluorescence (AID 1148).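 Further: score merges 667nm spot fluorescence with signal-to-noise for antibody binding to printed compounds.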 The settings on record: higher = more signal.
In experiment [8] the target is Torsin-1A (Homo sapiens) (UniProt O14656). The experiment can be described thus: torsin A binders from cell lysate, primary screen, small-molecule microarray, wild-type, 635/667 nm (AID 1149). To be noted: COS7 hTOR1A-WT lysate, 635 nm fluorescence, higher = more signal.
Chain of Torsin-1A (Homo sapiens) (O14656 whole entry, looked up): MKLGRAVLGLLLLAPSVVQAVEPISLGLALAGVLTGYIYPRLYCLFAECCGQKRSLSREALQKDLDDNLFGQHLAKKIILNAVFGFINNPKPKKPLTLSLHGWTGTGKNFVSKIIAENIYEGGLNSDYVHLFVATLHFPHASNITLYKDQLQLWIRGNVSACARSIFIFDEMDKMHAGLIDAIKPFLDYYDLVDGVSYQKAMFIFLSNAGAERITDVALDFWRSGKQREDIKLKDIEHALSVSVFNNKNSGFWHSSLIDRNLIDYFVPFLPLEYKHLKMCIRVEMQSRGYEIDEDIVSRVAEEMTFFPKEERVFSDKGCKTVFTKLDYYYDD
For experiment [9] the target is unchanged. Briefly: small-molecule binders of mutant TOR1A in lysate, primary screen, cell lysate, small-molecule microarray, COS7 lysate, 635/667 nm fluorescence (AID 1150).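 Further: score pools 667 nm emission and signal to noise measuring lysate protein binding.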 To be noted: COS7 hTOR1A mutant lysate, 635 nm fluorescence, higher = more signal.
Experiment [10] deals with Sonic hedgehog protein (Shh). Briefly: small-molecule binders of Shh protein, primary screen, biochemical, small-molecule microarray, 635/667 nm fluorescence (AID 1151).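 Further: Shh protein binding to compounds spotted on small-molecule microarray slides; score combines spot fluorescence intensity with signal-to-noise across triplicate slides.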 To be noted: small-molecule microarray binding, 635 nm fluorescence; higher = more signal.
Experiment [11] can be described thus: E. coli DRC41 culture turbidity changes, primary screen, E. coli filamentation inducer project, strain DRC41, OD650, 48 h (AID 1152).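 Further: E. coli MC1000 strain DRC41 lacking acrAB efflux pump and sulA.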 The settings on record: E. coli DRC41 (acrAB sulA), higher = more signal, called active from +8 up or from −8 down.
Experiment [12] can be described thus: small-molecule binders of probe aLefty1, primary screen, biochemical, small-molecule microarray, 635/667 nm fluorescence (AID 1153).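 Further: score merges spot fluorescence with signal-to-noise ratio from the scanned slide images.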 To be noted: higher = more signal.
Experiment [13] in a line: PSAC antagonists in infected red cells, primary screen, cell-based, P. falciparum Indochina, OD700, 1 h (AID 1154). The settings on record: P. falciparum Indochina infected RBC osmotic lysis, higher = more signal, called active from +8 up or from −8 down.
Experiment [14] is described as follows: PSAC antagonists in infected red cells, primary screen, cell-based, P. falciparum Indochina, OD700, 2 h (AID 1155).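 Further: lysis reports solute entry through the parasite surface anion channel PSAC; channel blockers reduce lysis of infected cells.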 The settings on record: P. falciparum Indochina infected erythrocytes, osmotic lysis OD700; higher = more signal, called active from +8 up or from −8 down.
Experiment [15] in a line: osmotic lysis modulators in infected erythrocytes, primary screen, PSAC antagonist project, cell-based, P. falciparum Indochina, OD700, 3 h (AID 1156). To be noted: higher = more signal, called active from +8 up or from −8 down.
A short description of experiment [16]: PSAC antagonists in infected red cells, primary screen, cell-based, P. falciparum Indochina, OD700, 18 h (AID 1157). The settings on record: P. falciparum Indochina infected erythrocytes, osmotic lysis OD700, 18 h; higher = more signal, called active from +8 up or from −8 down.
Experiment [17] is described as follows: modulators of S6 phosphorylation in cells, primary screen, cell-based, A549, cytoblot, luminescence, serum-stimulated (AID 1158).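 Further: serum-stimulated A549 lung adenocarcinoma cells; signal is phosphorylated S6 detected by cytoblot immunostaining with HRP secondary.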 The settings on record: A549 phospho-S6 cytoblot, 5 h, higher = more signal.
For experiment [18], the target named is NADPH oxidase 2 (Homo sapiens) (UniProt P04839). The experiment can be described thus: NOX2-dependent H2O2 signal modulators, primary screen, NOX inhibitor project, cell-based, HEK293-NOX2, PMA-stimulated, Amplex Red fluorescence (AID 1159). Further: test concentration not given here. The settings on record: 45 min, higher = more signal, called active from +8 up or from −8 down.
Chain of NADPH oxidase 2 (Homo sapiens) (P04839 whole entry, looked up): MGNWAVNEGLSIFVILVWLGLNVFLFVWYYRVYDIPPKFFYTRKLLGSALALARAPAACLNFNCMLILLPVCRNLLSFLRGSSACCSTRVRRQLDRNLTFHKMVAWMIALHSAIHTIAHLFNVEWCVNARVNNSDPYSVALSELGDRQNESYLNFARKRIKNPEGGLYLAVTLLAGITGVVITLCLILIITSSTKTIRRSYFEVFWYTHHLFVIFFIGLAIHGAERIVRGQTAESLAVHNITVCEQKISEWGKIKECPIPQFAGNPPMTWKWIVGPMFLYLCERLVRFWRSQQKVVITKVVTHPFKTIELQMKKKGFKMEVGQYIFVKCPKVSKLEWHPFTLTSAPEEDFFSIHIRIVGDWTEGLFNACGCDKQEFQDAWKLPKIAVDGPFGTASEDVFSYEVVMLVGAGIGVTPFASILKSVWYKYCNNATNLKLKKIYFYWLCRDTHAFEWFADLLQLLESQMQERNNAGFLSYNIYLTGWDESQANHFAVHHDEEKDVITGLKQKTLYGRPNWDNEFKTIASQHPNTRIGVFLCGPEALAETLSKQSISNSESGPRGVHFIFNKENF
The target of experiment [19] is NADPH oxidase 4 (Homo sapiens) (UniProt Q9NPH5). Briefly: NOX4-dependent H2O2 signal modulators, primary screen, NOX inhibitor project, cell-based, HEK293-NOX4, tetracycline-induced, Amplex Red fluorescence (AID 1160). The settings on record: 45 min, higher = more signal, called active from +8 up or from −8 down.
Chain of NADPH oxidase 4 (Homo sapiens) (Q9NPH5 whole entry, looked up): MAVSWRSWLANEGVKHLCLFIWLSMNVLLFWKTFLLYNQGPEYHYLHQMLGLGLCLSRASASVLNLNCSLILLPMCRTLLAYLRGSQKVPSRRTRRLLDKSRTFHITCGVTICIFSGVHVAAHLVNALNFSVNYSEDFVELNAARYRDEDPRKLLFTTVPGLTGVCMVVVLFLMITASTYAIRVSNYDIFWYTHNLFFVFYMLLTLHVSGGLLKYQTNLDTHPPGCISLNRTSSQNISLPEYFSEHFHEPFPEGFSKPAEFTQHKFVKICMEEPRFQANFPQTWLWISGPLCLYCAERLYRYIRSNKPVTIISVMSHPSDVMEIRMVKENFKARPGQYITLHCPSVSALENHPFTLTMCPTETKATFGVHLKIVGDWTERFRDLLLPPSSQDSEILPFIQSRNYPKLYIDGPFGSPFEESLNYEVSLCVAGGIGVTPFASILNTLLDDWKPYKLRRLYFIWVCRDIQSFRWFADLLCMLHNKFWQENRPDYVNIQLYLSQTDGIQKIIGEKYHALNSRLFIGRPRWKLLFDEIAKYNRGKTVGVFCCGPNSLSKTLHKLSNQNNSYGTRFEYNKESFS
Experiment [20] deals with NADPH oxidase 5 (Homo sapiens) (UniProt Q96PH1). Briefly: NOX5-dependent H2O2 signal modulators, primary screen, NOX inhibitor project, cell-based, HEK293-NOX5, Amplex Red fluorescence (AID 1161). To be noted: HEK293-NOX5, ionomycin, 45 min, higher = more signal.
Chain of NADPH oxidase 5 (Homo sapiens) (Q96PH1 whole entry, looked up): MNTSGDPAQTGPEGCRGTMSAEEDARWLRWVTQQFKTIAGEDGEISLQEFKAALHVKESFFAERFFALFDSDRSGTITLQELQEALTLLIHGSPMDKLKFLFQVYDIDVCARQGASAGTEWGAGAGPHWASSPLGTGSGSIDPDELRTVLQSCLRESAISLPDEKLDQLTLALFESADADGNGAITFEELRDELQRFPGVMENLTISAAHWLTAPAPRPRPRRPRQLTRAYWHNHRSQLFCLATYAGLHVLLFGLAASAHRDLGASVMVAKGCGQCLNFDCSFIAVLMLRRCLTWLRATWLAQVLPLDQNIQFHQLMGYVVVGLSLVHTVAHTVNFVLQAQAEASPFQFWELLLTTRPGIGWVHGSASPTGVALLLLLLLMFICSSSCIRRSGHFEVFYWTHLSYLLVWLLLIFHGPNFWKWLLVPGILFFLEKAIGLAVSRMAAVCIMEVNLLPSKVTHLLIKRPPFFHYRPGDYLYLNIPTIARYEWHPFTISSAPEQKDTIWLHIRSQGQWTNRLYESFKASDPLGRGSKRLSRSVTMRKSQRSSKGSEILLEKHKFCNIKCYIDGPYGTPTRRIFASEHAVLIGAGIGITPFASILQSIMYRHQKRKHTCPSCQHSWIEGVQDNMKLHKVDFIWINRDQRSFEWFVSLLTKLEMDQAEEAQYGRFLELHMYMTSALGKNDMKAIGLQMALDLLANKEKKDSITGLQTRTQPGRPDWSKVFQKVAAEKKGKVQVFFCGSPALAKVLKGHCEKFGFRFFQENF

Consider five compounds from PubChem BioAssay.

Structures are written as SMILES. Active and inactive are the calls of the source. Unless noted, how the calls were made is not given here.

On to `CC(=O)OC[C@H]1O[C@@H](ON=C(C)CCN2CCc3nc(-c4ccccc4)c(-c4ccccc4)cc3C2)[C@H](OC(C)=O)[C@@H](OC(C)=O)[C@@H]1OC(C)=O`, for which the composite z-score in experiment [1] came out at 0.344; in experiment [6], 0.65; in [7] it was 0.134; in the experiment with Torsin-1A (Homo sapiens) [8] it was 0.054; with Torsin-1A (Homo sapiens) [9], 0.257; in [10], 1.12. The compound also showed a composite z-score in [12] of 0.0355. Moreover, the z-score in experiment [2] is -0.228 (inactive); in experiment [3] it was 0.305 (inactive); in [4] it was 1.41 (inactive); in experiment [5] it was 0.0789 (inactive); in experiment [11], -1.59 (inactive); in [13] it was 1.12 (inactive). Besides, the z-score in [14] is 0.327 (inactive); in [15] it was 0.993 (inactive); in experiment [16], 0.465 (inactive); in experiment [17], -0.225; in experiment [18], -1.13 (inactive); in experiment [19] it was 0.55 (inactive). Also, the z-score in [20] was -3.13.
As for `COCCOC(=O)N1C(=O)[C@@]2(c3cc(C#CCNC(N)=O)ccc31)[C@H](c1ccccc1OCCO)N1[C@H](c3ccccc3)[C@H](c3ccccc3)OC(=O)[C@H]1[C@@H]2C(=O)N1CCN(c2ncccn2)CC1`, the composite z-score in experiment [1] came out at 0.734; in [6] it was 0.29; in [7], 0.0497; with Torsin-1A (Homo sapiens) [8], 0.303; with Torsin-1A (Homo sapiens) [9], 0.923; in [10] it was 0.966. The composite z-score in experiment [12] is 0.15. Moreover, the z-score in experiment [2] was -1.96 (inactive); in experiment [3] it was -0.897 (inactive); in experiment [4], -0.465 (inactive); in [5], 2.16 (inactive); in experiment [11], 0.981 (inactive); in [13], 2.11 (inactive). The z-score is -0.313 (inactive) in experiment [14]; 0.793 (inactive) in experiment [15]; -2.06 (inactive) in [16]; 2.82 in [17]; 1.63 (inactive) in [18]; 1.09 (inactive) in experiment [19]. Further, in experiment [20], the z-score is -0.814.
Turning to `CC(C)[C@@H](OCc1ccccc1)[C@H](C)C=NOC[C@@H](C)[C@H](OCc1ccccc1)C(C)C`, the composite z-score is 0.187 in experiment [1]; 0.118 in experiment [6]; -0.128 in experiment [7]; 0.256 with Torsin-1A (Homo sapiens) [8]; 0.204 with Torsin-1A (Homo sapiens) [9]; 0.256 in experiment [10]. Further, the composite z-score in experiment [12] was 0.233. The z-score is 0.459 (inactive) in [2]; 0.627 (inactive) in experiment [3]; 0.471 (inactive) in experiment [4]; -0.144 (inactive) in [5]; 0.52 (inactive) in experiment [11]; 0.641 (inactive) in [13]. Besides, the z-score in experiment [14] is 0.369 (inactive); in experiment [15], -0.423 (inactive); in [16], -0.222 (inactive); in [17], -0.591; in experiment [18], -0.537 (inactive); in experiment [19], -0.184 (inactive). Besides, the z-score in [20] is -0.948.
On to `O=C1[C@H]2[C@H]3[C@H](O)[C@H](O)CC(=NO[C@@H]4O[C@H](CO)[C@@H](O)[C@H](O)[C@H]4O)[C@@H]3CC[C@H]2C(=O)N1Cc1ccccc1`, for which the composite z-score in experiment [1] is -0.0389; in [6], -0.561; in [7], 0.0925; with Torsin-1A (Homo sapiens) [8] it was -0.333; in the experiment with Torsin-1A (Homo sapiens) [9], 0.409; in experiment [10], -0.37. In addition, the composite z-score in experiment [12] was -0.115. The z-score in experiment [2] is -0.435 (inactive); in [3] it was 0.0971 (inactive); in [4], -0.929 (inactive); in [5] it was 0.488 (inactive); in experiment [11], 0.755 (inactive); in experiment [13], 1.3 (inactive). Moreover, the z-score was 0.893 (inactive) in experiment [14]; 0.742 (inactive) in [15]; 0.475 (inactive) in experiment [16]; 0.62 in experiment [17]; 0.0811 (inactive) in [18]; 1.14 (inactive) in [19]. Moreover, the z-score in experiment [20] is -0.0503.
On to `CCOC(=O)NN=C1C[C@@H](O)[C@@H](O)[C@@H]2[C@@H]3C(=O)N(C(C)(C)C)C(=O)[C@@H]3CC[C@@H]12`, for which the composite z-score in experiment [1] was -0.263; in experiment [6], -0.784; in [7], -0.0849; with Torsin-1A (Homo sapiens) [8] it was 0.527; with Torsin-1A (Homo sapiens) [9] it was 0.541; in experiment [10], -0.36. For the same compound, the composite z-score in experiment [12] is -0.0601. The z-score in [2] is 0.312 (inactive); in experiment [3], 0.125 (inactive); in [4] it was -0.0246 (inactive); in experiment [5] it was 0.244 (inactive); in experiment [11], -0.0206 (inactive); in experiment [13], 0.209 (inactive). Besides, the z-score in experiment [14] is -0.0313 (inactive); in experiment [15], -0.548 (inactive); in experiment [16], 0.0353 (inactive); in [17] it was -0.12; in [18] it was 0.5 (inactive); in [19], 1.05 (inactive). The z-score in [20] worked out at 0.295.
